This note sets out measurements from PubChem BioAssay (NCATS).

Values without a mark were called inactive. Results filed as inconclusive are left out. Calls of active or inactive are those of the source. Unless noted, calls come from the whole dose curve; as a rule, active = well fitted curve in the direction sought with a large enough effect; inconclusive = small, poorly fitted or top-dose-only effect, or another doubt; inactive = no such curve, though single readings can be large; an effect the other way counts as inactive or inconclusive. Bounds are passed on as bounds.

A short description of experiment [1]: VSVG counterscreen qHTS to identify inhibitors of SARS-CoV-2 cell entry (AID 1645847; calls by dose curve; note: potency is the fitted concentration of half-maximal effect; nearly all actives have a fitted effect of over 65% in size). The conditions noted are these: VSV-G pseudotyped particle entry, luciferase; series mostly up to 57.2 µM. The essentials:
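Luminescence from a luciferase reporter, normalised to bald particle and VSV-G pseudotyped particle wells, is the read-out. Cells are HEK293 expressing human ACE2, exposed to compound 1 h before a 48 h particle infection at 37 °C.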

In experiment [2] the target is Ubiquitin carboxyl-terminal hydrolase 1 (Homo sapiens) (UniProt O94782). As to the kind of experiment: Inhibitors of USP1/UAF1: Pilot qHTS (AID 504865).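 Note: rhodamine fluorescence freed from ubiquitin-rhodamine substrate followed over time; top concentration of the series differs between compounds; % is set by controls: 0 for no effect and ±100 for the full control effect; nearly all actives have a fitted effect of over 35% in size.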 Particulars: purified USP1/UAF1, Ub-rhodamine cleavage fluorescence; series mostly up to 114 µM. Summed up: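 In 50mM HEPES pH 7.8 containing 0.5mM EDTA, 1mM TCEP, 0.1 mg/ml BSA and 0.01% Tween-20, 1nM USP1/UAF1 is exposed to compound for 15 min, then Ub-Rho (150nM final) is added and fluorescence is read over time.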
For orientation: Quantitative high-throughput screening tests each substance at several concentrations.

In experiment [3] the target is Luciferin 4-monooxygenase (Photinus pyralis) (UniProt P08659). As to the kind of experiment: Biochemical firefly luciferase enzyme assay for NPC (AID 624030).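 Note: purified P. pyralis luciferase at 10 nM with luciferin and ATP substrate; 0% = DMSO and -100% = full luciferase inhibition by PTC124 control; nearly all actives have a fitted effect of over 70% in size.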 Particulars: purified P. pyralis luciferase, luminescence, 5 min; series mostly up to 58.6 µM. Summed up: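 Counter-screen for direct inhibition of the luciferase enzyme by approved-drug library compounds, run at 10 nM enzyme in 50 mM Tris acetate (final). Luminescence was read within 5 min of enzyme-buffer addition and normalized to PTC124 versus DMSO (0%).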

Experiment [4] is described as follows: qHTS profiling for inhibitors of Plasmodium falciparum proliferation (AID 504749).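 Note: 0% = DMSO vehicle and full inhibition = artemisinin control; nearly all actives have a fitted effect of over 60% in size.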 The conditions noted are these: P. falciparum in erythrocytes, SYBR Green DNA, 72 h, at 28.7 µM (top of the series). The essentials:
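P. falciparum-infected erythrocytes (0.3% parasitemia, 2.5% hematocrit final) were exposed to compounds for 72 h at 37 C in 5% CO2, then lysed with SYBR Green buffer overnight at room temperature; parasite DNA fluorescence was normalized to artemisinin and DMSO controls.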

For experiment [5], the target named is Guanine nucleotide-binding protein G(i) subunit alpha-1 (Homo sapiens) (UniProt P63096). Briefly: qHTS Assay for Inhibitors of RGS12 GoLoco Motif Activity (Green Fluorophore) (AID 879).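 Note: 0% = labeled peptide with Gαi1 and full inhibition = labeled peptide alone without protein; negative values mean loss of peptide binding seen as reduced polarization.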 Particulars: Galphai1/FITC-RGS12 GoLoco peptide, fluorescence polarization; series mostly up to 57.1 µM. The essentials: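 Fluorescence polarization assay: 50 nM Gαi1 with 10 nM FITC-labeled RGS12 GoLoco peptide in 10 mM Tris pH 7.5, 150 mM NaCl, 0.1 mM GDP, 0.05% NP40, 10 min at room temperature with compound.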

In experiment [6] the target is Pyruvate kinase (Leishmania mexicana) (UniProt Q27686). Briefly: qHTS Validation Assay for Inhibitors of Leishmania Mexicana Pyruvate Kinase (AID 945).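 For activity change, negative = inhibition: 0% = DMSO only neutral control wells.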 Note: potency is the fitted concentration of half-maximal effect. The conditions noted are these: purified L. mexicana pyruvate kinase, enzyme activity, E451W mutant enzyme; series mostly up to 57.5 µM. Summed up:
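qHTS eight-point titrations against 0.2 nM LmPYK (E451W) in imidazole buffer pH 7.2 with 0.5 mM PEP, 0.1 mM ADP; 1 h, room temperature. Readout: PKLight luminescence, normalized to neutral DMSO wells.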

Experiment [7] concerns the target Alpha-galactosidase (Coffea arabica) (UniProt Q42656). Briefly: Counterscreen for Glucocerebrosidase Inhibitors: qHTS Assay for Coffee Bean alpha-Galactosidase at pH 4.5 (AID 957).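 Note: plate controls were enzyme alone for no effect and no enzyme for full effect.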 Particulars: purified coffee bean alpha-galactosidase, fluorogenic substrate; series mostly up to 76.9 µM. Summed up: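 AC50 values derive from Hill-equation modeling of concentration-response data, normalized to no-enzyme and full-activity controls. The pH 4.5 citrate assay used 2 nM coffee bean enzyme and 80 uM fluorogenic substrate for 20 min.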
Background: Counterscreens check selectivity or assay interference.

For experiment [8], the target named is Alpha-galactosidase A (Homo sapiens) (UniProt P06280). Briefly: Counterscreen for Glucocerebrosidase Inhibitors: qHTS Assay for Human alpha-Galactosidase at pH 4.5 (AID 992). Note: 0% is about no effect. Particulars: purified enzyme, fluorogenic substrate; series mostly up to 76.9 µM. The essentials:
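Quantitative HTS: compounds tested from 0.7 nM up to 77 uM against 2 nM enzyme with 80 uM 4-MU alpha-D-galactopyranoside. The 20 min room-temperature reaction is stopped with 1M NaOH/1M glycine, pH 10.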

Experiment [9] deals with alpha-glucosidase (Oryza sativa, rice) (UniProt Q653V4). As to the kind of experiment: Counterscreen for Glucocerebrosidase Inhibitors: qHTS Assay for Rice alpha-Glucosidase at pH 5.0 (AID 997).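 Note: 0% = full activity with enzyme and -100% = basal without enzyme.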 The conditions noted are these: rice alpha-glucosidase enzyme activity; series mostly up to 76.9 µM. Summed up: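 Rice alpha-glucosidase (4 nM final) with 400 uM 4-methylumbelliferyl-alpha-D-glucopyranoside in citrate buffer pH 5.0, 20 min at room temperature, stopped at pH 10; fluorescence 365/440 nm, compounds 0.7 nM–77 uM, AC50 from Hill fits.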

Experiment [10] concerns the target Alpha-galactosidase (Coffea arabica) (UniProt Q42656). Briefly: Counterscreen for Glucocerebrosidase Inhibitors: qHTS Assay for Coffee Bean alpha-Galactosidase at pH 5.9 (AID 998).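 Note: plate controls were uninhibited enzyme for no effect and no-enzyme basal signal for full effect.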 The conditions noted are these: coffee bean alpha-galactosidase enzyme assay; series mostly up to 76.9 µM. Summed up:
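Green coffee bean enzyme (2 nM final) was incubated with compounds (0.7 nM–77 uM) and 4-methylumbelliferyl alpha-D-galactopyranoside (80 uM) in citrate buffer pH 5.9, 20 min at room temperature. High-pH stop; fluorescence 365/440 nm; AC50 from Hill fits.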

Experiment [11] can be described thus: Primary qHTS for inhibitors of SARS-S pseudo-typed particle cell entry (AID 1479145; calls by dose curve; note: nearly all actives have a fitted effect of over 45% in size; note: potency is the fitted concentration of half-maximal effect). Particulars: SARS-S pseudotyped particle cell entry, luciferase reporter; series mostly up to 57.1 µM.
Experiment [12] in a line: Primary qHTS for Huh7 cytotoxicity: counterscreen for inhibitors of MERS-S pseudotyped particle cell entry (AID 1479147; calls by dose curve). The conditions noted are these: cell viability read-out; series mostly up to 57.1 µM.
Experiment [13] in a line: Primary qHTS for Vero E6 cytotoxicity: counterscreen for inhibitors of SARS-S pseudo-typed particle cell entry (AID 1479150; calls by dose curve). The conditions noted are these: cell viability; series mostly up to 57.1 µM.
Experiment [14] can be described thus: AP1 Signaling Pathway (AID 357; active = well fitted curve in either direction with a large enough effect, not every such curve was filed as active;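 note: ME-180 reporter cells stimulated with EGF at its EC50 level; % is set by controls: 0 for no effect and ±100 for the full control effect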). The conditions noted are these: ME-180 AP-1-bla reporter, EGF-induced, beta-lactamase ratio, 5 h; series mostly up to 17.2 µM. The essentials: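 Modulation of EGF-driven AP-1 transcription was assessed with a beta-lactamase reporter in ME-180 cells. Compound and EC50 EGF were co-incubated 5 hours at 37 °C before 2.5-hour CCF4 loading at room temperature and dual-emission reading.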

Experiment [15] is described as follows: NFAT Signaling Pathway (AID 444; active = well fitted curve in either direction with a large enough effect, not every such curve was filed as active;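 note: carbachol stimulus at about its EC50 of 1 µM final; % is set by controls: 0 for no effect and ±100 for the full control effect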). Particulars: Jurkat NFAT-bla M1, carbachol, beta-lactamase ratio, 5 h. The essentials: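 Jurkat cells carrying an NFAT-driven β-lactamase reporter and co-transfected muscarinic M1 receptor were treated with compound plus carbachol (1 uM final, an EC50 level) for 5 h at 37 °C. CCF4 loading followed for 1 h at RT; 460/530 nm ratio gave %activity.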

A short description of experiment [16]: Stat Signaling Pathway (AID 446; active = well fitted curve in either direction with a large enough effect, not every such curve was filed as active;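 note: ME-180 cervical cancer cells given 40 pM IL-6 alongside compound; SIE-controlled beta-lactamase reporter measured as 460/530 nm FRET emission ratio; % is set by controls: 0 for no effect and ±100 for the full control effect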). The conditions noted are these: ME-180 SIE beta-lactamase reporter, IL-6 stimulated, 5 h; series mostly up to 17.2 µM. The essentials:
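Reporter line: ME-180 cervical carcinoma, SIE-beta-lactamase. Treatment: compound with 40 pM IL-6, 5 hrs, 37 C, in low-serum OPTI-MEM with 10 mM HEPES pH 7.3. Detection: 460/530 nm fluorescence.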

The target of experiment [17] is Glucocorticoid receptor (Homo sapiens) (UniProt P04150). Briefly: GR-EFC Redistribution (AID 451; calls by dose curve; note: potency is the fitted concentration of half-maximal effect). The conditions noted are these: CHO-K1 GR-EFC translocation, beta-gal luminescence, 2 h. Summed up:
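CHO-K1 cells stably expressing nuclear-localized β-gal enzyme acceptor and GR fused C-terminally to the enzyme donor fragment; ligand-driven nuclear translocation restores β-gal by complementation. Compounds titrated up to 46 uM final, 2 h at 37 °C; luminescence read.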

Experiment [18] concerns the target Mitogen-activated protein kinase 10 (Mus musculus) (UniProt Q61831). As to the kind of experiment: JNK3 AlphaScreen Assay (AID 530; active = well fitted curve in either direction with a large enough effect, not every such curve was filed as active;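 note: kinase came from lysate of stimulated human HepG2 cells; signal reports phosphorylation of biotinylated GST-cJun 1-79 at Ser73 with 10 µM ATP; % is set by controls: 0 for no effect and ±100 for the full control effect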). Particulars: JNK3 lysate, c-Jun phosphorylation; series mostly up to 57.1 µM. Summed up:
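JNK3 came from HepG2 lysates pre-activated with IL-1beta and TNF-alpha and phosphorylated biotinylated GST-cJun (1-79) at 10 uM ATP, pH 7.6, room temperature. Compounds were titrated. AlphaScreen signal used anti-phospho-cJun (Ser73) antibody.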

Experiment [19] has as its target 3',5'-cyclic-AMP phosphodiesterase 4B (Homo sapiens) (UniProt Q07343). Briefly: qHTS Assay for Inhibitors of PDE-IV (AID 607; active = well fitted activation curve with a large enough effect in the main read-out, with a control signal flat, not every such curve was filed as active; note: % of control where 0% means no effect). The conditions noted are these: HEK293 ACTOne CNG channel cells, membrane potential fluorescence; series mostly up to 22.9 µM. The essentials: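 Cell-based read-out of cAMP via a modified cyclic nucleotide-gated channel and membrane potential dye (535/590 nm) in HEK293 cells expressing PDE4 endogenously. Compounds tested up to 22.9 uM final; 100 uM RO 20-1724 reference.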

Sequence of Ubiquitin carboxyl-terminal hydrolase 1 (Homo sapiens) (O94782 whole entry, looked up): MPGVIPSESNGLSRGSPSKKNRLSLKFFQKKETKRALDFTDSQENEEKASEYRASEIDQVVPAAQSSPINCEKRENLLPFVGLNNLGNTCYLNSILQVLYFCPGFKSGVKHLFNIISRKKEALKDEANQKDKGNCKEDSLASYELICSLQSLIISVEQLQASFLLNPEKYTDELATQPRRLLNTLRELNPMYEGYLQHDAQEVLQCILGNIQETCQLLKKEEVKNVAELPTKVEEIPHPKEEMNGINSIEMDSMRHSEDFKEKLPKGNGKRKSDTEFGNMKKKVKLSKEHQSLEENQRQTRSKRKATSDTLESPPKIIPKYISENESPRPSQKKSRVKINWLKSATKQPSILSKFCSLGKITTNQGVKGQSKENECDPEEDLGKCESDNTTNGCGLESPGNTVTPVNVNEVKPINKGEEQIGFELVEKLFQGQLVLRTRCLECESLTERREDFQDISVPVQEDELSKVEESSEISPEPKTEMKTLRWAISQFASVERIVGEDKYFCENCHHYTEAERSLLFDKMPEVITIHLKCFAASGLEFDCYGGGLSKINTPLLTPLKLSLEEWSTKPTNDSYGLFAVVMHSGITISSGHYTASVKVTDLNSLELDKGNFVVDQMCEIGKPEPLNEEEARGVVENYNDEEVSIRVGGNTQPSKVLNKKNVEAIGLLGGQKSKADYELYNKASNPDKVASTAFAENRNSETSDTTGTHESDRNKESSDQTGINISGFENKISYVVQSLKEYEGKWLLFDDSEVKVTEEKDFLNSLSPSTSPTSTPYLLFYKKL
Sequence of Alpha-galactosidase (Coffea arabica) (Q42656 whole entry, looked up): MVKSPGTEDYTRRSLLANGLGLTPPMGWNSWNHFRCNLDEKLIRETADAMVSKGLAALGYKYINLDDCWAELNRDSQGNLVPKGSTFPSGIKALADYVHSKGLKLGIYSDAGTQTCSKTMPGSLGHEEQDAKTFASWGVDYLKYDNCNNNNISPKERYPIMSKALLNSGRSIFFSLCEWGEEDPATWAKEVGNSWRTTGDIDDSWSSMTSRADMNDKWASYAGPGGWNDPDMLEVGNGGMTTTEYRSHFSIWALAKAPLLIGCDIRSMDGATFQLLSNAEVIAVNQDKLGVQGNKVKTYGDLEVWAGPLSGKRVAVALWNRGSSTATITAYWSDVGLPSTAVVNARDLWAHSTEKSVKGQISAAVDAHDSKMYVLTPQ
Sequence of Alpha-galactosidase A (Homo sapiens) (P06280 whole entry, looked up): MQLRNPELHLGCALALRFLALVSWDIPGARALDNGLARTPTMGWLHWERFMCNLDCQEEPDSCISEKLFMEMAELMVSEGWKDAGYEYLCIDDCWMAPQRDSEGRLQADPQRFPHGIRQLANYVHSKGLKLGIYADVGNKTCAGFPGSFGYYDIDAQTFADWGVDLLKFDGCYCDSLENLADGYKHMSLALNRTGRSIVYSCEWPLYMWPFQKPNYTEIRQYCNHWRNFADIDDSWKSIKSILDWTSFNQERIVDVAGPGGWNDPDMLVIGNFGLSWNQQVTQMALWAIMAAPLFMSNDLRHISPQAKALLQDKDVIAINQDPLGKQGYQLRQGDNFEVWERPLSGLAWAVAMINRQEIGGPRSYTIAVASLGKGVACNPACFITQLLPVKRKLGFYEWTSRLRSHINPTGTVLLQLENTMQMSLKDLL
Sequence of Luciferin 4-monooxygenase (Photinus pyralis) (P08659 whole entry, looked up): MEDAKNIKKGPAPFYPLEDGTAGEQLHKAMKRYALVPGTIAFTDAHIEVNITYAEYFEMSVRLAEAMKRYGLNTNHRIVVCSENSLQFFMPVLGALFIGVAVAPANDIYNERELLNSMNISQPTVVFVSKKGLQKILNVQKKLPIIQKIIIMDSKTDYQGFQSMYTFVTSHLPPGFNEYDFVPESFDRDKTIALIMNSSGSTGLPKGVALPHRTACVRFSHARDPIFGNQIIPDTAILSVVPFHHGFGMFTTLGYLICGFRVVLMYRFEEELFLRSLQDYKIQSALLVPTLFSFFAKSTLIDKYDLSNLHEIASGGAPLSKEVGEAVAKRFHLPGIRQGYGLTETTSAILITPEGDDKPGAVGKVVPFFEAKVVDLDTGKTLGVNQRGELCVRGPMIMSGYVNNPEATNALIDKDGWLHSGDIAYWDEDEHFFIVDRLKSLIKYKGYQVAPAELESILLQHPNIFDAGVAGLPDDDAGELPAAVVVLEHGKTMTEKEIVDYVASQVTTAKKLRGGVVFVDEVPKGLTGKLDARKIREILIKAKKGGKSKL
Sequence of Pyruvate kinase (Leishmania mexicana) (Q27686 2-499 E452W): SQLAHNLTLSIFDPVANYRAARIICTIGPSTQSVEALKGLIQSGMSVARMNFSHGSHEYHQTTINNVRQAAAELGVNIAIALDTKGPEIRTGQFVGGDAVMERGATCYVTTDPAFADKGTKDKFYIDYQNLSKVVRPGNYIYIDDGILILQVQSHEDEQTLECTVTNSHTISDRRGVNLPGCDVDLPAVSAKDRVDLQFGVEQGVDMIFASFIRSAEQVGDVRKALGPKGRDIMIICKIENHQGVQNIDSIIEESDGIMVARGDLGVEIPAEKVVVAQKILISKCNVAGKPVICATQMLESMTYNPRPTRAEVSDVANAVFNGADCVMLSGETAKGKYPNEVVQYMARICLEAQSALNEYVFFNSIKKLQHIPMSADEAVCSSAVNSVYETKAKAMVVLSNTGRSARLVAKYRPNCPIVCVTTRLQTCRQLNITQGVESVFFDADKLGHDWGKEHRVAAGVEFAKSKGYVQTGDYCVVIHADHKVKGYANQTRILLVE
Sequence of Guanine nucleotide-binding protein G(i) subunit alpha-1 (Homo sapiens) (P63096 whole entry, looked up): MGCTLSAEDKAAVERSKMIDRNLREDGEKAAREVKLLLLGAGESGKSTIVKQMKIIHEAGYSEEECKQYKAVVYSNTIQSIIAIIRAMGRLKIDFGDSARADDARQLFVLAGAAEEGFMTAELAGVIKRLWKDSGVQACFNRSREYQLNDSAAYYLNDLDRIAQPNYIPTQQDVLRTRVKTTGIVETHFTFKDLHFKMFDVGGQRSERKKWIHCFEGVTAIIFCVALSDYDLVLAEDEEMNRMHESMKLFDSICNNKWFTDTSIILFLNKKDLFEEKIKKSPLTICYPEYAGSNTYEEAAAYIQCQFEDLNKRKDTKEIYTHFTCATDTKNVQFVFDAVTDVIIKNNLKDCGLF
Sequence of Glucocorticoid receptor (Homo sapiens) (P04150 whole entry, looked up, the tested form may be a part): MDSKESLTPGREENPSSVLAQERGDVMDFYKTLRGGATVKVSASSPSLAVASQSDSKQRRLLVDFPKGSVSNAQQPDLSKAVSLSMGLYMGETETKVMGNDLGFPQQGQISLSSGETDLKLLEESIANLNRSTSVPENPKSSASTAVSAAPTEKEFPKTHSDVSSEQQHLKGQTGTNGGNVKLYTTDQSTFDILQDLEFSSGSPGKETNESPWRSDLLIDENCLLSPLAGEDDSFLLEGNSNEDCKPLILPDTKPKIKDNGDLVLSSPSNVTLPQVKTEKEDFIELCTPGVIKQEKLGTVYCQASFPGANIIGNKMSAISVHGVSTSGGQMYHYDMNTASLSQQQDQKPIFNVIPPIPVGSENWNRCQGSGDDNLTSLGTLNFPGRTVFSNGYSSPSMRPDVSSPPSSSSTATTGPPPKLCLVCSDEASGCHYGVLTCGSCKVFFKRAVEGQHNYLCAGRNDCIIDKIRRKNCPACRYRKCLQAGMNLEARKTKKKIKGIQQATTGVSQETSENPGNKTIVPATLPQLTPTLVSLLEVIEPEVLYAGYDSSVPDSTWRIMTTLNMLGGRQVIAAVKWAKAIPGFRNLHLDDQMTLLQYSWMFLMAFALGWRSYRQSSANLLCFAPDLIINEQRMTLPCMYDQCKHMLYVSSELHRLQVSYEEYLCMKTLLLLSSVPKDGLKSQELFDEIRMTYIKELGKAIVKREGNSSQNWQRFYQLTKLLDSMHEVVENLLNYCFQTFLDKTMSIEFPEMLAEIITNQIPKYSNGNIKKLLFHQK
Sequence of 3',5'-cyclic-AMP phosphodiesterase 4B (Homo sapiens) (Q07343 whole entry, looked up): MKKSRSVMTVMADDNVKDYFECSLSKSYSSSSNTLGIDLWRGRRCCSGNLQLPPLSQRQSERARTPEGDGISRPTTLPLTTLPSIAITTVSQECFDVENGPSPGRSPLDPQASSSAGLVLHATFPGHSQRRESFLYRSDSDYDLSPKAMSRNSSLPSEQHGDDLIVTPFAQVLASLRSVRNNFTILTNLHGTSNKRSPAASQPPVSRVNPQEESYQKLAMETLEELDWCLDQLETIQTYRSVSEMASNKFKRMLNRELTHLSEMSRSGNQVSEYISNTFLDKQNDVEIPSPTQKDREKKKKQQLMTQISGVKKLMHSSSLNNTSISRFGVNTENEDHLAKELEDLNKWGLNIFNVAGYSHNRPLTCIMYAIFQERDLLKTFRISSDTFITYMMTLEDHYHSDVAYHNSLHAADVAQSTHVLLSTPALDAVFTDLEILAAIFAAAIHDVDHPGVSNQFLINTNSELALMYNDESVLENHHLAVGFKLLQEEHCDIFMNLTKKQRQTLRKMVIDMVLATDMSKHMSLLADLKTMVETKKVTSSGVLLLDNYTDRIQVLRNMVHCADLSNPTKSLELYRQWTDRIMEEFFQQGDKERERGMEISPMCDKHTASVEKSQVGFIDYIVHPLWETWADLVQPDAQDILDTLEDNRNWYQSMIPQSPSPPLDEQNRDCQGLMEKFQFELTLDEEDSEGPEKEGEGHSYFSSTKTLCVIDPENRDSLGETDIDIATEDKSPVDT

In the case of `C/C1=C/C[C@@H](/C(C)=C/c2csc(C)n2)OC(=O)C[C@H](O)C(C)(C)C(=O)[C@H](C)[C@@H](O)[C@@H](C)CCC1`, in experiment [1], the Potency was 0.0607 µM (active).
Regarding `CCCC[N+]1(C)C2CC(OC(=O)C(CO)c3ccccc3)CC1C1OC12` (configuration not stated), the Potency entry in experiment [2] and in experiment [3] was “inactive” each time. In addition, the activity, negative = inhibition in experiment [4] (parasite line A) was -8.81%; in experiment [4] (parasite line B), -5.62%.
On to `CCCCN1C2CCC1CC(OC(c1ccc(F)cc1)c1ccc(F)cc1)C2` (configuration not stated), for which the result in experiment [5], in [7], in experiment [8], in experiment [9] and in [10] was inactive. In addition, in [6], the Potency entry was “inactive”.
Turning to `OCc1cc(C(O)CNCCCCCCOCCOCc2c(Cl)cccc2Cl)ccc1O` (configuration not stated), the Potency entry in [11], in experiment [12] and in [13] was “inactive” each time.
`CC12CCC3C(CCC4=C(O)C(=O)CCC43C)C1CCC2=O` (configuration not stated): the Potency entry in experiment [2] and in [3] was “inactive” each time.
Turning to `CC(C)OC(=O)CCC/C=C\C[C@@H]1[C@@H](CC[C@@H](O)CCc2ccccc2)[C@H](O)C[C@@H]1O`, the activity change, negative = inhibition in experiment [11] is -26.3% [at 11.4 µM]. Besides, the activity change, negative = cytotoxicity in experiment [12] was -6.62% [at 11.4 µM]; in experiment [13], 3.55% [at 11.4 µM].
With `COCC(=O)Nc1cc(Sc2ccccc2)ccc1N=C(NC(=O)OC)NC(=O)OC`, the Potency result in experiment [11], in experiment [12] and in experiment [13] was “inactive” throughout.
Take `Cc1cc(/C=C/C#N)cc(C)c1Nc1ccnc(Nc2ccc(C#N)cc2)n1`: the Potency in experiment [11] is 22.4 µM (active).
Regarding `C[C@H]1OC[C@@H](C[N+](C)(C)C)O1`, the result in experiment [14], in experiment [16], in [18], in [5], in experiment [7] and in experiment [8] was inactive. For the same compound, the compound was called inactive in [9] and in experiment [10]. In addition, the activity change, negative = inhibition in [15] (at 17.2 µM (top of the series)) is 147% [activator] (active). Further, the Potency in experiment [17] is above 46 µM. Besides, the Potency entry in experiment [6] is “inactive”.
Turning to `C[C@H]1C2Cc3ccc(O)cc3[C@]1(C)CCN2CC1CC1`, the Potency entry in [2] and in experiment [3] was “inactive” in each case.
In the case of `NNCc1cccc(O)c1`, the outcome in [14], in experiment [16], in [18], in experiment [5], in [7] and in experiment [8] was inactive. The outcome in experiment [9] and in experiment [10] was inactive. For the same compound, the activity change, negative = inhibition in experiment [15] (at 38 µM (top of the series)) was -15.7%. For the same compound, the Potency was above 46 µM in experiment [17] and 10 µM (active) in experiment [6]. Moreover, the Potency result in experiment [19] is “inactive”.
For the compound `CCN(CC)C(=O)N[C@@H]1C[C@@H]2c3cccc4[nH]cc(c34)C[C@H]2N(C)C1`, the Potency entry in [2] and in experiment [3] was “inactive” in each case.
As to `CC(C)(O)C1C2OC(=O)C1[C@]1(O)C[C@H]3O[C@]34C(=O)O[C@H]2[C@]14C` (some centres not stated) (tested in a mixture with another compound), the Potency entry in experiment [2] and in experiment [3] was “inactive” in each case. Further, the figures for the activity, negative = inhibition in experiment [4] (parasite line A) and in experiment [4] (parasite line B) were 14% and -0.69%, respectively.
Consider `NC(=O)[C@H]1O[C@@H](O)[C@H](O)[C@@H](O)[C@@H]1O`, for which the Potency result in experiment [11], in [12] and in experiment [13] was “inactive” in each case.
